Assay results reported in publication doi:10.1101/2024.03.05.583629.

Target: pT7_6His-AlfaTag-HOXD13 (human, UniProt P35453 263-343)
Test: PADIT-seq
Conditions: dsDNA, one strand shown

Sequence of pT7_6His-AlfaTag-HOXD13 (P35453 263-343): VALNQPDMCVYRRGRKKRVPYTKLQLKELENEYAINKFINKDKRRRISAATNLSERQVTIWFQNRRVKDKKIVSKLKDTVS

Sequence | binding signal
CTCGAGGATATCAAGATCTGGCCTCGGCCTCATAAAAGGAACCTCTAGCTAGCCGACTCACTATAGGGATAATCGCCCTGAGCAAAGACC | 3.06 ± 0.0788 log2FC
CTCGAGGATATCAAGATCTGGCCTCGGCACATTAAAAGGAACCTCTAGCTAGCCGACTCACTATAGGGATAATCGCCCTGAGCAAAGACC | 2.06 ± 0.09 log2FC
CTCGAGGATATCAAGATCTGGCCTCGGCTCCCTAAAAGGAACCTCTAGCTAGCCGACTCACTATAGGGATAATCGCCCTGAGCAAAGACC | -0.0391 ± 0.141 log2FC
